From PubChem BioAssay AID2279 (Southern Research Specialized Biocontainment Screening …, 2010) come the findings set out here.

Measured potencies and affinities stand elsewhere. The source made the active and inactive calls. No rule for the calls is given here.

This assay can be described thus: HIV-1 Env-mediated cell fusion inhibitors, dose response, CCR5-tropic Env (AID 2279). The note with it: CCR5-tropic HIV-1 Env, reporter read-out; series mostly up to 50 µM.
Turning to `O=C(O)CN1C(=O)/C(=C\c2cc(Br)ccc2OCc2ccc(F)cc2)SC1=S`, the result was inactive.
`Cc1cccc(S(=O)(=O)Nc2nc3ccccc3nc2Nc2cccc(C(=O)O)c2)c1`: the outcome was inactive.
`COc1cc(/C=C2/C(=N)N3C(=NC2=O)SN=C3S(C)(=O)=O)ccc1OS(=O)(=O)c1ccccc1`: the outcome was inactive.
In the case of `Cc1cc(N2C(=O)C(O)=C(C(=O)c3ccc(C)o3)C2c2cccc(Oc3ccccc3)c2)no1` (centres undefined), the result was inactive.
As for `O=C(O)COc1ccc(/C=C/C(=O)c2ccc(C3CCCCC3)cc2)cc1`, the outcome was inactive.
For `CCCOc1ccc(C2C(C(=O)c3cc4ccccc4o3)=C(O)C(=O)N2c2cc(C)on2)cc1` (centres undefined), the result was inactive.
As for `N=C1/C(=C\c2ccc(-c3cccc(C(=O)O)c3)o2)C(=O)N=C2SC=C(c3ccccc3)N12`, the outcome was inactive.
`COc1ccc(NS(=O)(=O)c2ccc3c(c2)[C@H]2C=CC[C@H]2[C@@H](c2ccc(C(=O)O)cc2)N3)cc1`: the outcome was inactive.
In the case of `CCc1nnc(NS(=O)(=O)c2ccc(NC(=S)NC(=O)/C=C/c3cccs3)cc2)s1`, the result was inactive.
On to `O=C(CN1C(=O)/C(=C2\SC(=S)N(CCS(=O)(=O)O)C2=O)c2ccccc21)Nc1cccc(Br)c1`, for which the result was inactive.
In the case of `O=C(O)c1ccc(Cl)c(S(=O)(=O)Nc2ccccc2C(=O)Nc2ccc(Cl)cc2)c1`, the outcome was inactive.
`CCOC(=O)c1c(N2C(=O)Nc3cc(Cl)c(Cl)cc3N2O)sc2c1CCCCC2`: the result was inactive.
As to `O=C(NN1C(=O)/C(=C\c2ccc(O)c([N+](=O)[O-])c2)SC1=S)c1ccccc1Cl`, the result was inactive.
On to `O=C(NCCc1ccccc1)c1ccc2c(=O)[nH]c3c(C(=O)NCC4CCCO4)sc(=S)n3c2c1` (centres undefined), for which the outcome was inactive.
Regarding `Cc1ccc(-c2nn(-c3ccccc3)cc2/C=C2\SC(=S)N(CC(=O)O)C2=O)cc1`, the outcome was inactive.
Turning to `CC(C)(C)CC(C)(C)c1ccc(OCC(=O)N/N=C/c2ccc(S(=O)(=O)O)o2)cc1`, the result was inactive.
Consider `COc1cccc(-c2coc3c(C)c4oc(=O)c(CCC(=O)O)c(C)c4cc23)c1`, for which the outcome was inactive.
As to `Cc1cc(Cl)ccc1OC(C)C(=O)Nc1ccc(S(=O)(=O)Nc2cnc3ccccc3n2)cc1` (centres undefined), the result was inactive.
In the case of `COc1cc(/C=C2/SC(=S)N(CC(=O)O)C2=O)ccc1OCC(=O)Nc1ccc(C)c(C)c1`, the outcome was inactive.
As for `O=C(O)C1Nc2ccc(Br)cc2C2C=CCC12` (centres undefined), the entry is “inactive”.
In the case of `O=C1N=c2ccc(Br)cc2=C1c1sc(=S)n(NS(=O)(=O)c2ccccc2)c1O`, the outcome was inactive.
Consider `CCC(C)(C)C1CCc2c(sc(NC(=O)c3ccccc3C(=O)O)c2C#N)C1` (centres undefined), for which the outcome was inactive.
Take `Cc1ccc(Cl)cc1N1CCN(C(=O)Cc2c(C(=O)O)[nH]c3ccc(Cl)cc23)CC1`: the result was inactive.
Take `O=C(COc1ccc(Cl)cc1)Nc1cc(NC(=O)COc2ccc(Cl)cc2)cc(C(=O)O)c1`: the result was inactive.
In the case of `Cc1ccc(S(=O)(=O)/N=C2/NC(=O)/C(=C/c3cc([N+](=O)[O-])ccc3O)S2)cc1`, the outcome was inactive.
In the case of `CCCCCC#CCC#CCC#CCC#CCCCC(=O)O`, the outcome was inactive.
Regarding `O=S(=O)(Nc1nc(-c2sccc2Cl)cs1)c1cc(Cl)ccc1Cl`, the result was inactive.
Take `Cc1cn2c(N)c(C=C3C=C(Cl)C(=O)C(Cl)=C3)c(=O)nc2s1`: the outcome was inactive.
As for `COc1ccc(C(=O)COC(=O)c2ccccc2NS(=O)(=O)c2ccc(O)c([N+](=O)[O-])c2)cc1`, the entry is “inactive”.
As for `C=CC#CC[N+]1(CC#Cc2ccccc2)CCOCC1`, the entry is “inactive”; as for `O=C(O)CSc1ncnc2c1sc1nc(-c3ccccc3)c3c(c12)CCC3`, “inactive”; as for `O=C(O)CSc1nc(-c2ccc(Cl)cc2)nc2c1oc1ccccc12`, “inactive”.
As for `Cc1cc(Cl)ccc1OC(C)C(=O)Nc1ccc(C(=O)Nc2ccccc2C(=O)O)cc1` (centres undefined), the result was inactive.
Take `O=C1NC(=O)/C(=C/c2ccc(-c3cc(C(=O)O)ccc3Cl)o2)S1`: the outcome was inactive.
